Laboratory results published in ChEMBL document CHEMBL3988442, “University of Dundee, Small-Polar-MMV Screening Library” (2021).
In all, about 69,000 compounds went through this assay and about 1,000 (1.4%) showed an effect of 50% or more. The sample as a whole holds a higher share of strong results than the screen did.

Test system: Leishmania donovani
Assay: Leishmania intramacrophage assay
Assay type: functional, organism-based
Set-up: scale not given: in the data most compounds retested in dose-response had high values

Q: For `Cc1sc2nc(CCN)nc(N3CCS(=O)(=O)CC3)c2c1C`, which “Percent Effect” value (30.3 µM, […]) is on record?
A: Its value is 0.7518%.

Q: With `Cc1sc2nc(C(F)(F)F)nc(N3CCN(C)CC3)c2c1C` as the compound, how does the “Percent Effect” value (30.3 µM, […]) read?
A: Its value is 9.999%.

Q: Which “Percent Effect” value (30.3 µM, […]) does the source give for `Cc1sc2nc(CCN)nc(N3CC(N4CCCCC4)C3)c2c1C` here?
A: Its value is 85.94%.

Q: For `CCOC(=O)N1CCN(c2nc(CCN)nc3sc(C)c(C)c23)CC1`, which “Percent Effect” value (30.3 µM, […]) is on record?
A: The value was 81.77%.

Q: With `Cc1sc2nc(CCN)nc(N3CCN(S(C)(=O)=O)CC3)c2c1C` as the compound, how does the “Percent Effect” value (30.3 µM, […]) read?
A: The value was -0.9568%.

Q: With `Cc1sc2nc(CCN)nc(N3CCC(N4CCCC4)CC3)c2c1C` as the compound, how does the “Percent Effect” value (30.3 µM, […]) read?
A: The value was 27.1%.

Q: Which “Percent Effect” value (30.3 µM, […]) does the source give for `Cc1ccc(NC(=O)N2CCOC(C)(c3cnn(C)c3)C2)c(C)c1` (centres undefined) here?
A: Its value is 12.13%.

Q: With `Cc1nn(C)c(C)c1S(=O)(=O)N(C)Cc1nn(C)c(Cl)c1Cl` as the compound, how does the “Percent Effect” value (30.3 µM, […]) read?
A: Its value is 1.519%.

Q: Which “Percent Effect” value (30 µM) does the source give for `Cc1cn2c(n1)CCC(NC(=O)c1oc(Br)cc1C)C2` (centres undefined) here?
A: Its value is 33.37%.

Q: `N#Cc1ccc(N2CC3(CCN(c4nccs4)C3)C2)nc1.O=CO.O=CO` was tested. Which “Percent Effect” value (30.3 µM, […]) did it give?
A: Its value is 9.16%.

Q: Which “Percent Effect” value (30.3 µM, […]) does the source give for `CCN1CC2(CCN(CCOc3ccc(F)cc3)CC2)CC1=O` here?
A: The value was 52.2%.

Q: Which “Percent Effect” value (30.3 µM, […]) does the source give for `O=C1CC2(CCCC2)CN1CCOc1ccc(F)cc1` here?
A: The value was 12.36%.

Q: For `CCN1CC2(CCC1=O)CCN(CCOc1ccc(F)cc1)CC2`, which “Percent Effect” value (30.3 µM, […]) is on record?
A: The value was 19.57%.

Q: For `Cn1cc(C(=O)OC2CN(c3nc4c(C(F)(F)F)cccc4s3)C2)nn1`, which “Percent Effect” value (30.3 µM, […]) is on record?
A: Its value is 15.05%.

Q: With `Cc1ccc(C(=O)NCC(O)CN2CCCC2=O)cc1Cl` (centres undefined) as the compound, how does the “Percent Effect” value (30.3 µM, […]) read?
A: The value was -2.277%.

Q: With `O=C(NCCc1c[nH]cn1)C1CCCN(C2CCOCC2)C1` (centres undefined) as the compound, how does the “Percent Effect” value (30.3 µM, […]) read?
A: Its value is -4.763%.

Q: `Cn1c(CCNC(=O)C2CCCN(C3CCOCC3)C2)n[nH]c1=O` (centres undefined) was tested. Which “Percent Effect” value (30.3 µM, […]) did it give?
A: The value was 60.82%.

Q: Which “Percent Effect” value (30.3 µM, […]) does the source give for `Cc1csc(CCNC(=O)C2CCCN(C3CCOCC3)C2)n1` (centres undefined) here?
A: The value was -3.021%.

Q: With `CC(C)c1nc(CN(C)C(=O)C2CC(=O)N(Cc3ccncc3)C2)cs1` (centres undefined) as the compound, how does the “Percent Effect” value (30.3 µM, […]) read?
A: Its value is 1.333%.

Q: With `Cn1ccnc1CN1CCC2(CC1)CC(NC(=O)c1ccccn1)CO2.O=C(O)C(F)(F)F` (centres undefined) as the compound, how does the “Percent Effect” value (30 µM, 30.03 µM) read?
A: Its value is 2.919%.

Q: Which “Percent Effect” value (30 µM, 30.03 µM) does the source give for `O=C(NC1COC2(CCN(Cc3ccccn3)CC2)C1)c1ccccn1.O=C(O)C(F)(F)F` (centres undefined) here?
A: Its value is 99.23%.

Q: For `Cc1nc(C(=O)N(C)C)nn1-c1ccccc1C(C)C`, which “Percent Effect” value (30.3 µM, […]) is on record?
A: Its value is 17.02%.

Q: For `CCN1CC2(CC1=O)CN(Cc1cnn(C)c1)CCN(C(C)=O)C2.O=C(O)C(F)(F)F` (centres undefined), which “Percent Effect” value (30 µM, 30.03 µM) is on record?
A: The value was 8.348%.

Q: For `O=C(NCCc1ccccc1)C1CCC(Cn2cnnn2)CC1` (centres undefined), which “Percent Effect” value (30 µM, 30.03 µM) is on record?
A: The value was 4.824%.

Q: With `COCC(=O)N1CCN(S(=O)(=O)c2cccs2)[C@H]2CS(=O)(=O)C[C@H]21` as the compound, how does the “Percent Effect” value (30.3 µM, […]) read?
A: The value was -6.326%.

Q: For `COCC(=O)N1CCN(S(=O)(=O)c2ccccc2)[C@H]2CS(=O)(=O)C[C@H]21`, which “Percent Effect” value (30.3 µM, […]) is on record?
A: The value was 50.92%.

Q: Which “Percent Effect” value (30.3 µM, […]) does the source give for `CCC(=O)N1CCN(S(=O)(=O)c2cccc(F)c2)[C@H]2CS(=O)(=O)C[C@H]21` here?
A: Its value is 19.41%.

Q: With `CS(=O)(=O)CC(=O)N1C[C@@H]2COC[C@]2(c2nnc(C3CC3)o2)C1` as the compound, how does the “Percent Effect” value (30 µM, 30.03 µM) read?
A: Its value is 6.501%.

Q: How did the “Percent Effect” value (30.3 µM, […]) turn out when `COc1cccc2c1ccn2CCC(=O)Nc1c2c(nn1C)CSC2` was run?
A: Its value is -9.12%.

Q: How did the “Percent Effect” value (30.3 µM, […]) turn out when `CCN(CC)C(=O)CS(=O)(=O)c1cc(OC)c(OC)cc1C` was run?
A: Its value is -79.93%.

Q: For `N#Cc1c(F)cccc1N1CCC(C(=O)Nc2nccs2)CC1`, which “Percent Effect” value (30.3 µM, […]) is on record?
A: The value was 8.432%.

Q: How did the “Percent Effect” value (30.3 µM, […]) turn out when `N#Cc1c(F)cccc1N1CCN(C(=O)Nc2nncs2)CC1` was run?
A: Its value is 50.08%.

Q: How did the “Percent Effect” value (30.3 µM, […]) turn out when `N#Cc1c(F)cccc1N1CCCC(C(=O)Nc2nncs2)C1` (centres undefined) was run?
A: Its value is 39.68%.

Q: How did the “Percent Effect” value (30.3 µM, […]) turn out when `COCCN(Cc1ccccc1)Cc1nc(-c2ccsc2)no1` was run?
A: Its value is 22.89%.

Q: With `CCN1CCN(C(C)(C)CNc2nc(C)cc(C3CCC3)n2)CC1` as the compound, how does the “Percent Effect” value (30.3 µM, […]) read?
A: The value was 54.39%.

Q: `Cc1cc(C2CCC2)nc(NCC(C)(C)N2CCOCC2)n1` was tested. Which “Percent Effect” value (30.3 µM, […]) did it give?
A: The value was 23.38%.

Q: How did the “Percent Effect” value (30.3 µM, […]) turn out when `Cc1cc(C2CCC2)nc(NCC(C)(C)N2CCCC2)n1` was run?
A: Its value is 9.291%.

Q: With `CCc1nc(C)c([C@H]2CN(C)C[C@@H]2C(=O)NCCc2cnccn2)[nH]1` as the compound, how does the “Percent Effect” value (30 µM, 30.03 µM) read?
A: The value was 23.64%.

Q: For `CCNC(=O)NC(=O)CN1CCOC(c2ccccc2Cl)C1` (centres undefined), which “Percent Effect” value (30.3 µM, […]) is on record?
A: Its value is 7.788%.

Q: With `CN(C)CCNc1cc(-c2ncccn2)c2cc[nH]c2n1` as the compound, how does the “Percent Effect” value (30.3 µM, […]) read?
A: The value was 4.01%.

Q: `COc1ccc2c(c1)Cc1c-2nc(N)c(C#N)c1C1CCOC1` (centres undefined) was tested. Which “Percent Effect” value (30.3 µM, […]) did it give?
A: Its value is 63.86%.

Q: For `COc1ccc2c(c1OC)Cc1c-2nc(N)c(C#N)c1C1CCOC1` (centres undefined), which “Percent Effect” value (30.3 µM, […]) is on record?
A: The value was 11.41%.

Q: With `N#Cc1c(N)nc2c(c1C1CCOC1)CCc1cc(O)ccc1-2` (centres undefined) as the compound, how does the “Percent Effect” value (30.3 µM, […]) read?
A: The value was -89.94%.

Q: `Cc1nn(C)c(N(C)C)c1CNCc1cccc(OCCN(C)C)c1` was tested. Which “Percent Effect” value (30 µM, 30.03 µM) did it give?
A: The value was -13.13%.

Q: Which “Percent Effect” value (30 µM, 30.03 µM) does the source give for `COc1cccc(CN(C)C(=O)CN2CC(n3nc(C)cc3C)C2)c1` here?
A: The value was 4.207%.

Q: `Cc1cc(C)n(C2CN(CC(=O)N(C)Cc3ccco3)C2)n1` was tested. Which “Percent Effect” value (30.3 µM, […]) did it give?
A: Its value is -0.4731%.

Q: For `COc1ccccc1CN(C)C(=O)CN1CC(n2nc(C)cc2C)C1`, which “Percent Effect” value (30.3 µM, […]) is on record?
A: The value was 72.41%.

Q: With `CC(=O)N1CCC(N2CC[C@H](c3nc4cc(C)ccc4o3)C2)CC1` as the compound, how does the “Percent Effect” value (30.3 µM, […]) read?
A: The value was 22.67%.

Q: `CCn1nc(C)c2ncnc(NCC(=O)N3CCOCC3)c21` was tested. Which “Percent Effect” value (30 µM, 30.03 µM) did it give?
A: The value was 13.04%.

Q: Which “Percent Effect” value (30 µM) does the source give for `CCN(CC)C(=O)Cn1ccc2cc(NC(=O)NC3CC3)ccc21` here?
A: The value was 18.91%.

Q: With `O=C(O)C(F)(F)F.O=C1CC[C@H]2[C@H](CCN2c2ncc(F)cn2)N1c1ccccc1` as the compound, how does the “Percent Effect” value (30.3 µM, […]) read?
A: The value was 36.83%.

Q: Which “Percent Effect” value (30.3 µM, […]) does the source give for `Cc1ccoc1C(=O)N1CC[C@H]2[C@@H]1CCC(=O)N2c1cccnc1.O=C(O)C(F)(F)F` here?
A: Its value is 3.255%.

Q: For `Cc1ccc(C(=O)N2CC[C@H]3[C@@H]2CCC(=O)N3c2cccnc2)o1.O=C(O)C(F)(F)F`, which “Percent Effect” value (30.3 µM, […]) is on record?
A: The value was 56.88%.

Q: Which “Percent Effect” value (30.3 µM, […]) does the source give for `O=C(c1cscn1)N1CC[C@H]2[C@@H]1CCC(=O)N2c1ccccc1` here?
A: The value was 4.628%.

Q: Which “Percent Effect” value (30.3 µM, […]) does the source give for `O=C(c1cccs1)N1CC[C@H]2[C@@H]1CCC(=O)N2c1cccnc1` here?
A: The value was -14.6%.

Q: For `Cc1cnc(C(=O)N2CC[C@H]3[C@@H]2CCC(=O)N3c2cccnc2)cn1.O=C(O)C(F)(F)F`, which “Percent Effect” value (30.3 µM, […]) is on record?
A: The value was 26.72%.

Q: `O=C(O)C(F)(F)F.O=C1CC[C@H]2[C@H](CCN2c2ncccn2)N1c1ccccc1` was tested. Which “Percent Effect” value (30.3 µM, […]) did it give?
A: Its value is 50.79%.

Q: With `O=C(c1cnccn1)N1CC[C@H]2[C@@H]1CCC(=O)N2c1cccnc1` as the compound, how does the “Percent Effect” value (30.3 µM, […]) read?
A: Its value is 69.01%.

Q: For `Cc1cnc(N2CC[C@H]3[C@@H]2CCC(=O)N3c2ccccc2)nc1.O=C(O)C(F)(F)F`, which “Percent Effect” value (30.3 µM, […]) is on record?
A: The value was 39.44%.
